{"source": "PubChem BioAssay (EPA / NIEHS)", "note": "Calls of active or inactive are those of the source. The calls were made as follows: active = hit-call score of the fitted dose curve at least 0.9, where 1 is the maximum; inactive = score below 0.9."}
{"assay": "ATG_EGR_CIS: Attagene CIS-FACTORIAL HepG2 Assay for human Early Growth Response 1 (EGR1) (AID 2282938)", "conditions": "HepG2 Attagene CIS-FACTORIAL EGR reporter mRNA; actives raise or lower the signal", "in_short": "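Multiplexed cis-reporter system in human hepatoma HepG2 cells, transiently transfected. Cells are dosed for 24 h; reporter transcripts are amplified, fluorescently tagged and sized by capillary electrophoresis, with DMSO as negative control.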"}
{"smiles": "CCCCCCCCCCCC#N", "outcome": "inactive"}
{"smiles": "O=C(NC(=O)c1c(F)cccc1F)Nc1ccc(Oc2ccc(C(F)(F)F)cc2Cl)cc1F", "outcome": "inactive"}
{"smiles": "CC1CCCC1.[C-]#[O+].[C-]#[O+].[C-]#[O+].[Mn]", "outcome": "inactive"}
{"smiles": "CCCCNP(N)(N)=S", "outcome": "inactive"}
{"smiles": "CC(=O)C=Cc1ccccc1", "AC50": "146 µM (active)"}
{"smiles": "CCC(=O)c1ccc(Cl)cc1", "outcome": "inactive"}
{"smiles": "Nc1ccccc1C(=O)Oc1ccc2ccccc2c1", "outcome": "inactive"}
{"smiles": "C=CC(=O)OC", "outcome": "inactive"}
{"smiles": "CC(C)CCCCCCCOC(=O)c1ccccc1C(=O)OCCCCCCCC(C)C", "outcome": "inactive"}
{"smiles": "N#CCNCC#N", "outcome": "inactive"}
{"smiles": "CN(C)N", "outcome": "inactive"}
{"smiles": "CN1C[C@H](C(=O)N[C@]2(C)O[C@@]3(O)[C@@H]4CCCN4C(=O)[C@H](Cc4ccccc4)N3C2=O)C=C2c3cccc4[nH]cc(c34)C[C@H]21", "outcome": "inactive"}
{"smiles": "O=[N+]([O-])C=Cc1ccccc1", "AC50": "14.4 µM (active)"}
{"smiles": "Nc1ccc(Cl)c(Cl)c1", "outcome": "inactive"}
{"smiles": "CCCCOP(=O)(O)OCCCC", "outcome": "inactive"}
{"smiles": "O=C(O)CCl", "outcome": "inactive"}
{"smiles": "CC(O)CN(CC(C)O)CC(C)O", "note": "(configuration not stated)", "outcome": "inactive"}
{"smiles": "Nc1cc(Cl)cc(Cl)c1", "outcome": "inactive"}
{"smiles": "O=[N+]([O-])c1ccc(Cl)cc1", "outcome": "inactive"}
{"smiles": "Cc1ccc(C)c2ccccc12", "outcome": "inactive"}
{"smiles": "C=CCO", "outcome": "inactive"}
{"smiles": "COC(=O)COc1ccc(Cl)cc1Cl", "outcome": "inactive"}
{"smiles": "[CH3][Sn]([Cl])([Cl])[Cl]", "outcome": "inactive"}
{"smiles": "CC(=O)c1cc2c(cc1C)C(C)(C)C(C)CC2(C)C", "note": "(configuration not stated)", "outcome": "inactive"}
{"smiles": "Nc1ccc(-c2ccc(N)c(N)c2)cc1N", "outcome": "inactive"}
{"smiles": "c1cc(OCC2CO2)ccc1Cc1ccc(OCC2CO2)cc1", "note": "(configuration not stated)", "AC50": "33.4 µM (active)"}
{"smiles": "C=CC(=O)OCCCCOC(=O)C=C", "AC50": "62.4 µM (active)"}
